High-throughput results from PubChem.
An excerpt weighted towards active compounds, which were near 3.2% of everything screened.
Mcl1 Noxa PPI – Mcl-1/Noxa binding inhibitors, primary screen, biochemical, TR-FRET, 1536-well; hit rate 1.5% among 220,000; Induced myeloid leukemia cell differentiation protein Mcl-1 (Homo sapiens), Q07820; inhibition, % at 21.7 µM; TR-FRET Mcl-1/Noxa peptide binding, 2 h;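 active means compounds that cut the protein-peptide binding signal by more than 50% relative to plate controls in a single-dose test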;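 further: His-tagged Mcl-1 with rhodamine Noxa BH3 peptide and terbium anti-His antibody; 0% = Mcl-1 plus Noxa peptide wells and 100% = peptide-only wells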
Target sequence (Q07820 whole entry, looked up): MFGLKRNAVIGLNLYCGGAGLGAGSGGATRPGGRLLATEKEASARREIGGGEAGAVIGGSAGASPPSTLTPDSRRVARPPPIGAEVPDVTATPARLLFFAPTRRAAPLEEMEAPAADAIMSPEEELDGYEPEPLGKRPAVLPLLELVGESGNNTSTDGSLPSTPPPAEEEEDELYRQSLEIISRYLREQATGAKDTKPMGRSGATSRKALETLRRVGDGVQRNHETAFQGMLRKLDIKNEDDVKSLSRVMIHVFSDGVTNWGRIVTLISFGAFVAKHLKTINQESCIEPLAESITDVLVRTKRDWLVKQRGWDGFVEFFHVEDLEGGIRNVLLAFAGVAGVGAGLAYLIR
NCF1 inh – p47phox/p22phox peptide binding inhibitors, primary screen, biochemical, uHTS, NADPH oxidase regulatory subunit. Neutrophil cytosol factor 1 (Homo sapiens), P14598. fluorescence polarization, 2 h. inhibition, % at 24.7 µM. hit rate 0.53% among 220,000. AID 1274, 2008;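 active means inhibition above about 30%, limit read from the data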;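 further: 0% = p47phox with labelled peptide and 100% = labelled peptide alone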
Mcl-1 Bim block – inhibitors of Bim peptide binding to Mcl-1, primary screen, biochemical, bead-based flow cytometry, multiplex | Induced myeloid leukemia cell differentiation protein Mcl-1 (Homo sapiens), Q07820 | Bim peptide-Mcl-1 binding | inhibition, % at 10 µM | hit rate 0.1% among 190,000; in the data active means inhibition above about 40%;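 further: 0% = no compound tracer wells and 100% = peptide blocker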
14-3-3 Bad PPI – inhibitors of 14-3-3 zeta/Bad binding, primary screen, biochemical, TR-FRET, bovine 14-3-3 zeta; 14-3-3 protein zeta/delta (Bos taurus), P63103; TR-FRET 14-3-3zeta/Dy647-pBad peptide displacement, 1 h; inhibition, % at 21.7 µM; hit rate 0.71% among 220,000; AID 781, 2007;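 active means inhibition above about 70%, limit read from the data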;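 further: 0% = full 14-3-3 plus peptide FRET controls and 100% = background without 14-3-3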
Target sequence (P63103 whole entry, looked up): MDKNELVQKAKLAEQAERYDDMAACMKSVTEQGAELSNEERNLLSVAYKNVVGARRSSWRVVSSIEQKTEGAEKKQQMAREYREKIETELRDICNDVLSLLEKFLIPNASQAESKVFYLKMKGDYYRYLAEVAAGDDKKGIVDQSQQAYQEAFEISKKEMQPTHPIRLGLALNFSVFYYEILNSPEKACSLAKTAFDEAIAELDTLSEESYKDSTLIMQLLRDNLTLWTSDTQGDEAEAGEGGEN
Mcl1 Bid PPI – Mcl-1/Bid binding inhibitors, primary screen, biochemical, TR-FRET, 1536-well; Induced myeloid leukemia cell differentiation protein Mcl-1 (Homo sapiens), Q07820; TR-FRET Mcl-1/Bid-Dy647 peptide binding; inhibition, % at 21.7 µM; hit rate 0.97% among 220,000; AID 1021, 2008;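 active means compounds that cut the binding signal by more than half at the single screening dose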;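 further: His-tagged Mcl-1 with europium anti-His antibody binding Bid BH3 peptide; 0% = Mcl-1 plus peptide wells and 100% = peptide-only wells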
Active calls of the source: *; nt = no result given; + = active, no number; ! = not active in a repeat; [ ] = dose if it differs, or a comment.

SMILES	Mcl1 Noxa PPI	NCF1 inh	Mcl-1 Bim block	14-3-3 Bad PPI	Mcl1 Bid PPI
CCOC(=O)NC(=O)c1cn(Nc2ccccc2)c(=O)[nH]c1=O	-3.8	-5.8	nt	-7.1	-18.4
NS(=O)(=O)c1cccc(NS(=O)(=O)c2ccc(/C=C/C(=O)O)cc2)c1	7.3	-14.7	nt	4.8	1.9
COc1cccc(N=C2SC(CC(=O)Nc3ccccc3)C(=O)N2Cc2ccccn2)c1 (centres undefined)	6.7	-21.4	-3.0	2.4	-16.7
COc1cc(CNc2ccc(O)cc2)cc(Br)c1OCc1ccccc1F	29.1	-7.4	-3.0	-2.7	95.4*
Cc1cc(/C=N/n2c(COc3ccccc3C)nc3ccccc3c2=O)c(O)c([N+](=O)[O-])c1	80.5*	-10.4	-1.0	-4.8	-1.8
O=C(COc1ccccc1)NNC1=NS(=O)(=O)c2ccccc21	29.9	4.2	1.0	-4.1	10.4
COc1ccccc1Nc1nnc(SCC(=O)NC(=O)Nc2ccc3c(c2)OCCO3)s1	16.8	-2.6	-2.0	-6.8	-25.2
O=C1/C(=C/c2cccs2)SC(=S)N1c1ccccc1	9.7	-4.5	-2.0	-5.4	-15.0
COc1ccc(C(C)=O)cc1COC(=O)c1c(C)noc1C	21.2	26.6	0.0	-11.9	1.6
Cc1cc([N+](=O)[O-])ccc1NC(=O)CN1C2CCC1CC(NC(=O)NC13CC4CC(CC(C4)C1)C3)C2 (centres undefined)	-1.5	-5.3	3.0	2.8	-18.9
Nc1ccc(NC(=O)c2ccccc2)c2c1C(=O)c1ccccc1C2=O	65.6*	25.0	-1.0	11.4	53.5*
CCOC(=O)c1c(C)n(C)c2ccc(OC)c(NC(=O)CN3CCC(C(=O)OCC)CC3)c12	-4.8	0.6	nt	1.1	-15.7
O=C(COC(=O)CC(NC(=O)c1ccccc1Cl)c1ccccc1)Nc1cccc(F)c1 (centres undefined)	-3.0	-4.0	-4.0	-1.9	72.5*
COc1ccc(CNC(=O)CCSCc2cccc(Cl)c2)c(OC)c1	-4.1	-13.8	-3.0	-15.2	-12.8
CCC(C)C(NC(=O)OCc1ccccc1)C(=O)NC(Cc1ccc(O)cc1)C(=O)OC (centres undefined)	-0.8	-6.7	-3.0	-20.1	3.8
O=C(CSc1nnc(-c2ccccc2)n1-c1ccccc1)c1ccc[nH]1	21.7	3.8	-7.0	-3.0	7.5
COC(=O)c1ccc(NC(=O)COc2ccc(S(=O)(=O)NC(C)C)cc2)cc1	6.0	-6.9	-4.0	3.1	5.9
O=C(COC(=O)c1ccccn1)Nc1cccc(Cl)c1	1.2	35.9*	4.0	-12.7	-45.5
CC(C)c1ccc(S(=O)(=O)/N=C2/C=CC(=O)c3ccccc32)cc1	77.7*	9.5	0.0	13.2	0.4
CCOC(=O)N1CCC(N2CCN(S(=O)(=O)c3ccc(Cl)cc3)CC2)CC1	23.5	-3.6	2.0	36.5	54.9*
O=C(Cc1ccccc1)Nc1cccc(C(=O)O)c1O	6.1	nt	-2.0	8.2	11.9
Cc1nc2ccc(NC(=O)c3cc([N+](=O)[O-])cc([N+](=O)[O-])c3Cl)cc2s1	96.3*	10.7	-13.0	-2.7	21.8
CN(C)CCCOC(=O)COc1ccc(Br)cc1	18.3	12.3	nt	1.1	12.7
CCOc1ccc(OCC(=O)Nc2ccc(S(=O)(=O)Nc3cc(C)nc(C)n3)cc2)cc1	68.4*	4.1	-4.0	0.1	2.1
COc1cc(/C=C/C(=O)O)cc(S(=O)(=O)NC2CC2)c1OC	1.4	-8.8	-23.0	-15.6	-4.7
SMILES	Mcl1 Noxa PPI	NCF1 inh	Mcl-1 Bim block	14-3-3 Bad PPI	Mcl1 Bid PPI
CC(C)CN(CC(C)C)C(=O)CCCC(=O)N(CC(C)C)CC(C)C	-3.3	-10.0	-4.0	4.3	2.4
COc1ccc(C2=CC3=C(Br)C(=O)C(C)(OC(=O)c4ccco4)C(=O)C3=CO2)cc1 (centres undefined)	62.6*	-19.6	nt	23.4	-7.7
COc1ccc(NC(=O)/C(C#N)=C\c2ccc(Br)o2)cc1	16.9	-82.1	nt	7.6	-75.0
CC(C)CCN1CCN(Cc2ccon2)CC1CCO (centres undefined)	15.7	-0.7	-2.0	-5.5	-36.1
Cc1ccc(C(C)C)cc1NC(=O)Nc1ccc([N+](=O)[O-])cc1	17.6	-15.2	nt	11.0	85.1*
CC(=O)c1ccc(OCC(O)CN2CCN(Cc3ccc4c(c3)OCO4)CC2)cc1 (centres undefined)	27.8	-12.1	0.0	41.6	52.1*!
O=C(COC(=O)c1ccccn1)NC1CCCCC1	3.1	-13.7	66.0*	5.5	2.3
CCCOc1ccc(OCCCCNC(C)CC)cc1 (centres undefined)	27.7	-7.6	-2.0	49.6	60.0*
COc1ccc(CNC(=O)C2=CCN(S(=O)(=O)c3ccc(C)cc3)CC2)cc1	2.4	-8.8	nt	2.4	-15.3
COC(=O)C(C(C)=O)C1=C/C(=N\S(=O)(=O)c2ccc(C)cc2)c2ccccc2C1=O (centres undefined)	35.9	-4.5	-2.0	-5.5	-70.3
C=CCN1C(=O)/C(=C2/C(=O)N(CC(=O)O)c3ccccc32)S/C1=N/c1nccs1	89.0*	-25.1	1.0	19.8	-37.7
CCC(=O)NCC(c1cccs1)N1CCOCC1 (centres undefined)	18.9	1.1	-1.0	85.3*	-12.9
COc1ccc(OC)c(-c2nc3cc4ccccc4cc3nc2-c2ccccc2)c1	11.0	-8.7	6.0	-4.8	-1.9
Cc1cc(Cl)ccc1OCC(=O)N(Cc1ccco1)C1CCS(=O)(=O)C1 (centres undefined)	6.4	-6.1	nt	3.2	-20.7
O=C1Nc2cc(Cl)cnc2N2CCCC12 (centres undefined)	59.7*	4.5	1.0	0.8	-17.3
Cn1c(Cc2ccccc2)nnc1SCC(=O)N1CCOCC1	0.8	83.4*	6.0	11.8	-0.9
COc1ccc(Cc2nc(-c3ccc(Br)cc3)no2)cc1	57.7*	-9.2	1.0	-1.7	-5.7
Cc1cc(/C=N/NC(=O)COc2cccc3cccnc23)c(C)n1-c1ccc(O)cc1	72.2*	-10.9	-1.0	-13.5	-9.6
Cc1ccc(C=C2C(Cl)=C(Cl)C(Cl)=C2Cl)cc1	52.8*	-2.1	nt	-4.9	-0.8
Cc1ccc(C(=O)NCC(=O)OC(C)C(=O)Nc2ccc(N(C)C)cc2)cc1C (centres undefined)	70.7*	-8.6	1.0	-4.4	-60.2
N/C(=N\N=C/c1ccc(Br)cc1)N/N=C\c1ccc(Br)cc1	8.2	-1.9	40.0*	0.3	-10.3
CN1C(=O)/C(=C/c2coc3ccc(O)cc3c2=O)SC1=S	53.8*	-15.3	nt	18.9	-5.3
CCc1nn(C(C)C(=O)NC(C)CCc2ccco2)c(=O)c2cc3occc3n12 (centres undefined)	16.8	-2.4	2.0	-5.7	-24.7
C/C(=N\NC(N)=O)c1cccc(Cl)c1	-8.5	-4.0	10.0	75.2*[fluorescence artefact?]	-22.2
O=C(O)CC(SCc1ccc(C(=O)O)o1)C(=O)O (centres undefined)	13.9	-6.4	-4.0	-8.6	52.6*
